Compounds with a hit are over-represented: about 4.2% of the library has one in this group of screens.
PLK1 PBD inh: qHTS for Inhibitors of PLK1-PDB (polo-like kinase 1 - polo-box domain): Primary Screen; Serine/threonine-protein kinase PLK1 (Homo sapiens), P53350; Plk1 PBD binding of FITC phosphopeptide, fluorescence polarization; Potency, µM, without a hit: max response, negative = inhibition, usual class: inhibitors; 360,000 compounds, 2.8% hits; AID 720504, 2013; further: series mostly up to about 57 µM; nearly all actives have a fitted effect of over 65% in size
Sfp PPTase inh: qHTS Assay for Inhibitors of Bacillus subtilis Sfp phosphopantetheinyl transferase (PPTase); 4'-phosphopantetheinyl transferase ffp (Bacillus subtilis), Q9F4F7; Biochemical Sfp PPTase activity, qHTS; Potency, µM, without a hit: largest response in the series, negative = inhibition, usual class: inhibitors; 310,000 compounds, 3.5% hits; AID 1490, 2009;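 further: the enzyme is Sfp with the accession as filed and its product quenches rhodamine fluorescence; 0% = enzyme reaction without inhibitor and -100% = no enzyme wells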
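Step 1, compound plus 15 nM Sfp-PPTase, 15 min, room temperature. Step 2, add rhodamine-CoA (5 uM) and BHQ-2-YbbR (12.5 uM). Step 3, read 525/598 nm fluorescence at 0 and 30 min.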
12-LOX inh: Primary qHTS assay for inhibitors of human arachidonate 12S-lipoxygenase (ALOX12): Round 2; Potency, µM (highest dose often 108 µM), for inactives: at the top dose activity change, negative = inhibition, actives largely listed as inhibitors; 580,000 compounds, 1.1% hits; purified 12hLO, xylenol orange hydroperoxide absorbance; AID 1671190, 2021
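Purified human 12hLO (150 nM final) in 25 mM Hepes, 0.01% Triton X-100, pH 7.0 was preincubated 15 min at room temperature with compound. Then 40 uM arachidonic acid was added, 30 min. Hydroperoxide was read by Fe-XO absorbance ratio 573/405 nm.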
VDR inhibitor: Inhibitors of the vitamin D receptor (VDR): qHTS | Vitamin D3 receptor (Homo sapiens), P11473 | VDR-SRC2-3 peptide fluorescence polarization, 2 h | Potency, µM, inactives show max response, negative = inhibition, hits mostly inhibitors | 400,000 compounds, 0.93% hits | AID 504847, 2011
Target sequence (P11473 whole entry, looked up): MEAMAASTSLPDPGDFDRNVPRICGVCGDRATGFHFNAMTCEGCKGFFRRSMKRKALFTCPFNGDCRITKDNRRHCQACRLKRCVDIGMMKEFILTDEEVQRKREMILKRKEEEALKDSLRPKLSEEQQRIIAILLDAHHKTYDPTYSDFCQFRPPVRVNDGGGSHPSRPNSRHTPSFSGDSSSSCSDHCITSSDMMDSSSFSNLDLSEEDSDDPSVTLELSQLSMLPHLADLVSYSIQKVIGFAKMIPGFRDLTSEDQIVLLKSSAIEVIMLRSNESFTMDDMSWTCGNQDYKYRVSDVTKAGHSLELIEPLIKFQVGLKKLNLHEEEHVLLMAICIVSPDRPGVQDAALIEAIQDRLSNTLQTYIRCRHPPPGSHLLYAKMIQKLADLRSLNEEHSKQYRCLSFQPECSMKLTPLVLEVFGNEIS
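Two reagent solutions held at 4 deg C in the dark were dispensed, compounds pinned at 23 nl, and the mixture incubated 2 h at room temperature. Read-out: fluorescence polarization of VDR–SRC2-3 peptide binding.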
Numbers without * were called inactive; ? = inconclusive; / = no result shown; ! = repeats disagree; [ ] = dose if it differs, or a comment. The call rests on the fitted dose curve; in most records, active means well fitted curve in the direction sought with a large enough effect; inconclusive means small, poorly fitted or top-dose-only effect, or another doubt; inactive means no such curve, though single readings can be large; an effect the other way counts as inactive or inconclusive. Unless noted, on the % scale 0 is the no-effect control and ±100 the full control effect; potency means the concentration at half of the fitted maximal effect.

SMILES	PLK1 PBD inh	Sfp PPTase inh	12-LOX inh	VDR inhibitor
Cc1ccccc1CN1[C@@H](CC2CCCCC2)COCCS1(=O)=O	26.7µM*	7.2%	-6.9%	?
O=C(Nc1ccc(Nc2ccccc2)cc1)c1c(F)c(F)c(F)c(F)c1F	-7.5%	-15.1%	0.0%	11.2%
S=C(NCCc1cccc(Cl)c1)NC1CCCCC1	-13.2%	-8.1%	?	-11.0%
CC(=O)c1ccc(N2CCN(C(=O)Nc3ccc(Cl)cc3)CC2)cc1	-3.4%	-12.3%	-4.1%	2.7%
CCOC(=O)c1c(C)[nH]c(CCC(=O)Nc2c(Cl)cc(OC)cc2OC)c1C	/	/	-29.1%	14.9%
Cc1ccc(-n2c(N)c(C(=O)N3CCCCC3)sc2=S)cc1	23.8µM*	44.7µM*	-19.2%	?
CCOC(=O)c1nnn(-c2ccc([N+](=O)[O-])cc2[N+](=O)[O-])c1C	-12.0%	-0.3%	?	-2.3%
O=C1C([N+](=O)[O-])=C(O)c2cccc3cccc1c23	/	8.91µM*	/	/
Cc1ccc(S(=O)(=O)Nc2ccc3c4c(cccc24)CC3)c(C)c1	-6.4%	/	10.7%	-11.2%
COc1ccc(CCNC(=O)C(C)OC(=O)c2ccco2)cc1OC (centres undefined)	-5.8%	13.2%	0.0%	7.8%
COc1cc(C2CC(=O)N3CN(c4ccc(C)cc4)CSC3=C2C#N)cc(Br)c1O (centres undefined)	/	/	1.26µM*	/
CCN(CC)c1nc2ccccc2nc1C(C#N)S(=O)(=O)c1ccc(C)cc1 (centres undefined)	/	/	14.1µM*	/
Cc1cccc(N2CSC3=C(C#N)C(c4ccc(C)o4)CC(=O)N3C2)c1 (centres undefined)	/	2.82µM*	/	/
Cc1cccc(N2C(=O)C3CCCN3C2=S)c1 (centres undefined)	13.4µM*	-14.6%	0.0%	20.1%
COc1cccc(-c2cc(C(F)(F)F)nc(NCCc3ccc(OC)c(OC)c3)n2)c1	/	/	-18.5%	1.4%
CCCOC(=O)c1cc(-c2ccc(/C=C3/C(=O)N(C)C(=O)C(C#N)=C3C)o2)ccc1Cl	18.9µM*	/	/	50.1µM*
CCCCCNC(=O)c1cc(-c2ccc(OC)cc2)nc2ccccc12	/	/	31.6µM*	/
Cc1cc2c(cc1C)NC(CC(=O)Nc1ccccc1)C(=O)N2 (centres undefined)	/	/	187.0%	2.8%
CCCCCCCCCCCCCCCCC(C(=O)O)C(O)(CC(=O)O)C(=O)O (centres undefined)	/	-17.3%	8.7%	10µM*
CCOC(=O)C1CCN(Cc2cc(=O)oc3ccc(Cl)cc23)CC1	/	/	8.2%	/
Cc1ccccc1NC(=O)CN1C(=O)S/C(=C\c2ccc(-c3cc(C(=O)O)ccc3C)o2)C1=O	-19.9%	35.5µM*	?	12.4%
O[C@H]1C[C@H](c2ccc(Cl)cc2)N(Cc2cccs2)C[C@@H]1n1cc(-c2ccc(F)cc2)nn1	-3.3%	/	35.5µM*	/
Cc1ccc(/C(=N\S(=O)(=O)c2ccc(Br)cc2)Nc2ccccc2C)cc1	-8.6%	7.4%	-0.9%	-16.1%
Cn1c(=O)n(Cc2ccccc2Cl)c(=O)c2c1[nH]c(=S)n2C	16.8µM*	50.1µM*	-138.7%	-23.0%
COc1ccc(S(=O)(=O)N2CCN(C(=O)C3COc4ccccc4O3)CC2)cc1 (centres undefined)	10.6µM*	/	39.8µM*	3.6%
SMILES	PLK1 PBD inh	Sfp PPTase inh	12-LOX inh	VDR inhibitor
CCC(CC)NC(=O)Nc1ccc(C)c(F)c1	/	/	-21.8%	/
CCC(NC(=O)OCc1ccccc1)C(=O)Oc1ccc2ccc(=O)oc2c1 (centres undefined)	29.9µM*	-11.3%	/	?
Cc1ccc(S(=O)(=O)n2c3ccc(Cl)cc3c3nc(C)sc32)cc1	26.7µM*	-15.0%	-5.4%	-13.5%
CCOC(=O)c1c(NC(=O)C2CCCO2)sc(C(=O)OC(C)(C)C)c1C (centres undefined)	5.97µM*	44.7µM*	?	?
CCC(CC)N1CCN(CCc2ccccc2)C(CCO)C1 (centres undefined)	-6.6%	-18.2%	?	-10.5%
COc1ccc(C2C(C#N)=C(N)Oc3cc(C)n(Cc4ccco4)c(=O)c32)cc1 (centres undefined)	-28.4%	31.6µM*	?	?
Cc1cccc(C=CC(=O)c2ccccc2)c1	-11.5%	/	-7.6%	44.7µM*
COc1cc(OC)cc(C(=O)/C(=C\c2ccncc2)c2nc3ccccc3o2)c1	/	/	28.2µM*	/
O=C(CCc1ccc(S(=O)(=O)NC2CCCCC2)cc1)NCc1cccnc1	-5.6%	19.2%	-7.2%	-1.8%
O=C(O)CCC(=O)N[C@H]1CCN2C(=O)c3cc(-c4cccs4)ccc3NC(=O)[C@H]12	/	/	19.1%[176 µM]	/
CCOC(=O)C(=Cc1ccc(-n2cncn2)cc1)C(=O)OCC	?	-20.2%	-0.8%	15.8µM*
Nc1nnnn1/N=C/c1cc(Cl)cc(Cl)c1O	11.9µM*	-8.8%	-1.4%	-19.5%
CCCn1c(=O)[nH]c(=O)c2c1nc(-c1ccc(C#N)cc1)n2CCN1CCOCC1	/	/	28.2µM*	/
COC(=O)c1sc(NC(=O)c2ccco2)c(C#N)c1C	23.8µM*	39.8µM*	-10.4%	4.6%
O=C(CCc1cccnc1)NCC12CC3CC(CC(C3)C1)C2	/	/	-41.5%	/
O=C(N/N=C\C=C\c1ccco1)C1COc2ccccc2O1 (centres undefined)	-14.3%	39.8µM*	?	-7.5%
C[C@@](N)(C(=O)O)c1ccc(P(=O)(O)O)cc1	/	-1.0%	12.6µM*	15.2%
Cc1ccc(S(=O)(=O)N2CN(Cc3ccco3)c3nc4ccccc4nc32)cc1	-11.1%	-28.6%	246.5%	14.5%
Cc1ccc(OC(=O)c2cccc(C(=O)Oc3ccc(C)cn3)n2)nc1	/	50.1µM*	/	/
CCC(CC)C(=O)Nc1nc2c(s1)CC(C)CC2 (centres undefined)	/	/	?	12.4%
CCS(=O)(=O)Nc1ccc2c(c1)N(C(C)=O)c1ccccc1CC2	-2.5%	3.4%	0.0%	-2.9%
O=C(NCCCN1CCOCC1)c1sc2cc(Cl)ccc2c1Cl	-5.2%	9.1%	-4.4%	-3.7%
CCCCCSc1nc2c(cnn2-c2ccc(F)cc2)c(=O)[nH]1	26.7µM*	1.4%	50.8%	-21.6%
O=C(NC(=S)Nc1ccc(S(=O)(=O)NC2CCCCC2)cc1)c1cccs1	-12.5%	11.8%	15.8µM*	2.3%
COc1cc(-c2nc3c(c(=O)[nH]c(=O)n3Cc3ccccc3)n2CC(C)C)ccc1O	/	/	-4.6%	/
SMILES	PLK1 PBD inh	Sfp PPTase inh	12-LOX inh	VDR inhibitor
O=C(NC(=S)NCc1ccccc1)c1ccccc1	-8.8%	-2.4%	39.8µM*	-12.5%
CCN(CC)C(=O)CSc1nc2ccccc2c(=O)n1CCC(=O)N1CCN(c2ccccc2)CC1	2.0%	5.7%	-5.1%	-21.9%
CC1=C(C(=O)Nc2ccc(F)c(F)c2)C(c2ccccc2F)NC(=S)N1 (centres undefined)	/	/	-46.2%	/
Oc1ccc(N2CCN(C(c3ccccn3)c3nnnn3C3CCCC3)CC2)cc1 (centres undefined)	-4.7%	17.8µM*	?	-2.4%
S=C(NCc1ccccc1)NNc1ccccc1	?	-10.2%	0.0%	-27.5%
O=C1CCC/C1=c1\s/c(=C\c2cccnc2)c(=O)n1-c1ccccc1	-6.1%	-22.2%	?	23.9%
COC(=O)c1cnc(SCc2ccc(Cl)cc2)n1C	-12.0%	13.2%	-10.2%	-6.2%
N#CC1=C(SCC(=O)c2ccc(Br)cc2)NC2=C(C(=O)CCC2)C1c1ccco1 (centres undefined)	-15.1%	-24.5%	?	20.1%
Cc1nnc(N/N=C/c2cc([N+](=O)[O-])c(N3CCC(C)CC3)cc2N2CCC(C)CC2)n1N	-12.1%	?	?	-19.1%
Cc1cc(-c2n[nH]c(=S)n2-c2ccccc2)nn1C	3.8%	79.4µM*	?	-6.2%
